This is an account of results in PubChem BioAssay (NCATS).

SMILES strings stand for the structures. Records with an inconclusive call do not appear. The source made the active and inactive calls. The call rests on the fitted dose curve; in most records, active means well fitted inhibition curve with a large enough effect in the main read-out, with a control signal flat (not every such curve was filed as active); inconclusive means small, poorly fitted or top-dose-only effect, or effect the other way, or a change in a side signal; inactive means no such curve, though single readings can be large or run the other way.

The assay can be described thus: Nrf2 qHTS screen for inhibitors: Validation (AID 493153).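 On activity change, negative = inhibition: A549 cells with ARE-driven firefly luciferase reporter reporting Nrf2 activity; % of control where 0% means no effect.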 The note with it: A549 ARE-Fluc reporter, 18-24 h; Potency: luciferase luminescence; viability change: measured here: cytotoxicity max response; luciferase luminescence, at 46.1 µM (top of the series); activity change, negative = inhibition: at the top concentration. The source says: NIH Molecular Libraries Probe Production Network [MLPCN] NIH Chemical Genomics Center [NCGC] MLPCN Grant: R03-MH092170-01 Assay Provider: Shyam Biswal, Johns Hopkins University Assay Overview: Nrf2 is a transcription factor that maintains cellular redox homoestasis and protects cells from xenobiotics. Nrf2 binds to the antioxidant response element (ARE) to induce gene expression of a broad spectrum of genes that encode for antioxidants. […] Finding a small molecule that act as an inhibitor of Nrf2 function would represent a novel therapeutic target that could lead to improvement in survival of patients undergoing chemo- and/or radio- therapy. 1. Shibata, T., et al., Genetic Alteration of Keap1 Confers Constitutive Nrf2 Activation and Resistance to Chemotherapy in Gallbladder Cancer. Gastroenterology, 2008. 2. Sjoblom, T., et al., The consensus coding sequences of human breast and colorectal cancers. Science, 2006. 314(5797): p. 268-74.
Assay Protocol Summary: A concentration-response assay was performed with A549 ARE_Fluc cells which are suspended in 5% FBS OPTI-MEM. Five uL were dispensed into 1536-well white TC-treated plate using the Kalypsys dispenser to achieve a density of 5000 cells/well in all columns except column 1. The plate is incubated at 37deg C at 5% CO2 for 2 hours before 23 nL of compounds are added with the Kalypsys pin tool equipped with a 1,536-pin array containing 10-nL slotted pins (FP1S10, 0.457-mm diameter, 50.8 mm long; V&P Scientific). The control compounds Budesonide and Staurosporine are both added at a concentration of 2mM and Budesonide is also added as a 1:10 titration, starting at 200uM, to achieve dose-response. After an 18-24 hour incubation at 37deg C at 5% CO2, 5ul of medium is added to column 1. Afterwards 1ul of 5x of CellTiter-Fluor (Promega) is added to every well. The plate is then incubated at 37deg C at 5% CO2 for 30 minutes before they are read on the ViewLux (Perkin Elmer) for a fluorescent read Ex=405(10)/Em=525(10) for a 3 second exposure, 2x binning, and high gain. Then 3 uL of 3x BugLite is dispensed into all wells and the plate is incubated at ambient room temperature for 15 minutes. Afterwards another ViewLux read is performed using the clear filter to get a luminescent read with the settings of 40 second exposure, 2x binning, and high gain. Cytotoxicity is assessed through the first fluorescent read and then biochemical activity against Nrf2 is measured in the luminescent read.
A general note: In qHTS, concentration-response curves come from the screen itself.
For `NCC(O)(CS(=O)(=O)O)c1ccc(Cl)cc1` (stereo not given), the “activity change, negative = inhibition” value was -0.107% (inactive) and the viability change worked out at 4.12%.
Taken in the same sequence, the figures for `Cn1c(=O)c2c(nc(/C=C/c3cccc(Cl)c3)n2C)n(C)c1=O` were 1.63% (inactive) and 3.93%.
As for `NCCCCN=C(N)N`, the viability change is -0.37% and the “activity change, negative = inhibition” value was 0.182% (inactive).
As to `O=C(c1ccc2c(c1)OCCO2)N1CCCCC1`, the “activity change, negative = inhibition” value is 3.76% (inactive) and the viability change was found to be 1.66%.
Take `Oc1cc(O)c2c(c1)O[C@H](c1ccc(O)c(O)c1)[C@@H](O)C2`: the “activity change, negative = inhibition” value was 2.76% (inactive) and the viability change was determined as 1.23%.
The like results for `C#CC(N)CCC(=O)O` (stereo not given) were, in that order, -4.66% (inactive) and 2.08%.
On to `Cc1ccc([N+](=O)[O-])cc1S(=O)(=O)N(C)C`, for which the “activity change, negative = inhibition” value was 1.59% (inactive) and the viability change worked out at 3.59%.
The like results for `CCCCCCC(=O)OC1CC(C)(C)NC(C)(C)C1` were, in that order, 5.32% (inactive) and 2.37%.
Taken in the same sequence, the figures for `C[C@@H](NCCc1ccc(O)cc1)[C@@H](O)c1ccc(O)cc1` were -1.53% (inactive) and 9.14%.
The like results for `NC(=Nc1ccccc1)NC(=O)c1nc(Cl)c(N)nc1N` were, in that order, 0.216% (inactive) and -16.8%.
In the case of `NC1CONC1=O` (stereo not given), the viability change was 2.91% and the “activity change, negative = inhibition” value is 0.0881% (inactive).
Regarding `COc1ccc(CCN(C)CCc2ccc(OC)c(OC)c2)cc1OC`, the viability change was 4.35% and the “activity change, negative = inhibition” value was -3.49% (inactive).
The like results for `O=[N+]([O-])c1cccc2c(Br)[nH]nc12` were, in that order, 2.48% and -13.7% (inactive).
Taken in the same sequence, the figures for `O=C(O)C1CCNCC1` were -14.4% and 4.84% (inactive).
On to `CCOC(=O)C12CC1/C(=N/O)c1ccccc1O2` (stereo not given), for which the viability change amounted to 1.91% and the “activity change, negative = inhibition” value was -0.341% (inactive).
The like results for `C[N+](C)(C)CC=O` were, in that order, 2.93% and 3.68% (inactive).
As for `CC(N)=NCCCC[C@@H](N)C(=O)O`, the “activity change, negative = inhibition” value was 4.96% (inactive) and the viability change was -0.552%.
Taken in the same sequence, the figures for `COc1cc(C(O)C(=O)O)ccc1O` (stereo not given) were 1.89% (inactive) and 10.2%.
In the case of `Cn1ccnc1`, the “activity change, negative = inhibition” value is 17.2% (inactive) and the viability change was determined as 2.46%.
The like results for `CC(=O)NNC(=O)N1Cc2ccccc2Oc2ccc(Cl)cc21` were, in that order, 11.8% (inactive) and -4.76%.
